PubChem BioAssay (NCATS)
“And” between values parts separate entries of the source, which are not always exact repeats. Equal values may be shown once. Results filed as inconclusive are left out. The source made the active and inactive calls. Calls come from the whole dose curve.

tested on: not listed separately; test: qHTS assay for small molecule agonists of retinoid X receptor alpha signaling (AID 588544); settings: HEK293T RXRa-UAS-bla, beta-lactamase reporter, 18 h; 530 nm emission; note: potency is the fitted concentration of half-maximal effect;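 for activation: 0% = DMSO basal wells and 100% = reference agonist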

| Compound | max response |
| --- | --- |
| COc1ccc2c(c1OC)C(=O)OC2C1c2cc3c(cc2CCN1C)OCO3 (stereo not drawn) | 0.13% |
| C=CCN=C=S | 2.45% |
| C[C@]12CCC(=O)C[C@@H]1CC[C@@H]1[C@@H]2CC[C@]2(C)[C@@H](O)CC[C@@H]12 | 21% |
| Oc1cc(Cl)c(Cl)cc1Cl | -8.67% |
| CCCSP(=O)(OCC)SCCC | -4.11% |
| CCOP(=O)(OCC)O/C(=C/Cl)c1ccc(Cl)cc1Cl | 10.8% |
| CCOC(=O)c1ccccc1C(=O)OCC | -7.23% and 2.92% |

molecular target: Retinoic acid receptor RXR-alpha (Homo sapiens) (UniProt P19793); test: as above; settings: HEK293T RXRa-UAS-bla, beta-lactamase reporter, 18 h; series mostly up to 76.7 µM; activation: at the top concentration
Sequence (P19793 whole entry, looked up): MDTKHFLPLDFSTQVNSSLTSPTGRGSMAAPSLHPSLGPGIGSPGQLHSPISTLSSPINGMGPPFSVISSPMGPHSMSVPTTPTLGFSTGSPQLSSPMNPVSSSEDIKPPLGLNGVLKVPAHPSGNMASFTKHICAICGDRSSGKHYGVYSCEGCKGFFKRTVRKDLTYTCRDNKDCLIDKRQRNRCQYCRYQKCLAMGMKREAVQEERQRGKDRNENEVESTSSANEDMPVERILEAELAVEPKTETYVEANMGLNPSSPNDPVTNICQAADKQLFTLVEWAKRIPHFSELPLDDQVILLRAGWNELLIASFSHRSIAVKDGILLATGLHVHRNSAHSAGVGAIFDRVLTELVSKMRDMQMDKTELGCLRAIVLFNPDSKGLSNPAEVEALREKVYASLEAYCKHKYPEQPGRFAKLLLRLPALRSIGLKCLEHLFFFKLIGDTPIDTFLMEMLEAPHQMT

| Compound | activation | Potency |
| --- | --- | --- |
| COc1ccc2c(c1OC)C(=O)OC2C1c2cc3c(cc2CCN1C)OCO3 (stereo not drawn) | 7.77% (inactive) | – |
| C=CCN=C=S | 3.41% (inactive) | – |
| C[C@]12CCC(=O)C[C@@H]1CC[C@@H]1[C@@H]2CC[C@]2(C)[C@@H](O)CC[C@@H]12 | – | 7.94 µM (active) |
| Oc1cc(Cl)c(Cl)cc1Cl | -2.13% (inactive) | – |
| CCCSP(=O)(OCC)SCCC | 6.25% (inactive) | – |
| CCOP(=O)(OCC)O/C(=C/Cl)c1ccc(Cl)cc1Cl | -27.9% (inactive) | – |
| CCOC(=O)c1ccccc1C(=O)OCC | – | inactive |

molecular target: Thyroid hormone receptor beta (Homo sapiens) (UniProt P10828); test: qHTS assay for small molecule agonists of thyroid hormone receptor beta signaling (AID 588545); settings: TR-UAS-bla GripTite HEK 293, beta-lactamase ratio, agonist mode, 18 h, percent of T3 response, DMSO as zero; series mostly up to 76.7 µM; activation: at the top concentration
Summary of the method: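 Cells (2500/well) were seeded, incubated 4 hrs at 37 C, dosed with a compound series, incubated 18 hrs, loaded with CCF4 dye for 2 hrs at RT, then read for fluorescence. Data were scaled between DMSO (0%) and 10 nM T3 (100%).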

Sequence of Thyroid hormone receptor beta (Homo sapiens) (P10828 whole entry, looked up): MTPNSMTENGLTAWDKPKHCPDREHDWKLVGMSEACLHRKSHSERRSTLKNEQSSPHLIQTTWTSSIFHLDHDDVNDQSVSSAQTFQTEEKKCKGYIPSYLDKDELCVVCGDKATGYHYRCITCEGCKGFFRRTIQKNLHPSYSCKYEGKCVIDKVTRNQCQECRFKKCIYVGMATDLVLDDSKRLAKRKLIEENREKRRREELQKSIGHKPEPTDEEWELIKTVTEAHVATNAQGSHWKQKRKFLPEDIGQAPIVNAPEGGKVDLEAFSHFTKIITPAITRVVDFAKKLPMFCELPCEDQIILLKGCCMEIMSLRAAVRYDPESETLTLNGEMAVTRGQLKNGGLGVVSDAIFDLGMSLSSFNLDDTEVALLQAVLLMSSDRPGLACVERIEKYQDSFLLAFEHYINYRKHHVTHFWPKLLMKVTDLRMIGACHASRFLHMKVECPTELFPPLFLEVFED

| Compound | activation | outcome |
| --- | --- | --- |
| COc1ccc2c(c1OC)C(=O)OC2C1c2cc3c(cc2CCN1C)OCO3 (stereo not drawn) | -29.5% (inactive) | – |
| C=CCN=C=S | 0.455% (inactive) | – |
| C[C@]12CCC(=O)C[C@@H]1CC[C@@H]1[C@@H]2CC[C@]2(C)[C@@H](O)CC[C@@H]12 | -3.92% (inactive) | – |
| O=C(O)c1cc[c]([Hg][Cl])cc1 | -3.46% (inactive) | – |
| COC1=CC(=O)O[C@@H](/C=C/c2ccccc2)C1 | 4.6% (inactive) | – |
| Oc1cc(Cl)c(Cl)cc1Cl | – | inactive |
| CCCSP(=O)(OCC)SCCC | 19.4% (inactive) | – |
| O=C1C2CC=CCC2C(=O)N1SC(Cl)(Cl)Cl (stereo not drawn) | -12.9% (inactive) | – |
| O=C1C[C@@H]2OCC=C3CN4CC[C@]56c7ccccc7N1[C@H]5[C@H]2[C@H]3C[C@H]46 | 3.66% (inactive) | – |
| CCOP(=O)(OCC)O/C(=C/Cl)c1ccc(Cl)cc1Cl | 1.1% (inactive) | – |
| CCOC(=O)c1ccccc1C(=O)OCC | – | inactive |

tested on: not listed separately; test: qHTS assay for small molecule antagonists of retinoid X receptor alpha signaling (AID 588546); settings: HEK293T RXRa-UAS-bla, beta-lactamase ratio, antagonist mode; measured here: W530 green channel, cytotoxicity proxy;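 note: cells stimulated with 9-cis-retinoic acid as agonist; % is set by controls: 0 for no effect and ±100 for the full control effect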
Summary of the method: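 Beta-lactamase reporter inhibition, read as CCF4 fluorescence ratio (ex 405, em 460/530 nm) after 2 h at RT. HEK293T UAS-bla cells, 2500/well, were stimulated with 9-cis-RA at 500 or 100 nM final alongside test compound for 18 h at 37 C.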

| Compound | max response |
| --- | --- |
| COc1ccc2c(c1OC)C(=O)OC2C1c2cc3c(cc2CCN1C)OCO3 (stereo not drawn) | -2.26% |
| C[CH2][Hg][S]c1ccccc1C(=O)O | -29.7% |
| C=CCN=C=S | -9.62% |
| C[C@]12CCC(=O)C[C@@H]1CC[C@@H]1[C@@H]2CC[C@]2(C)[C@@H](O)CC[C@@H]12 | 16.7% |
| COC1=CC(=O)O[C@@H](/C=C/c2ccccc2)C1 | 0.406% |
| Oc1cc(Cl)c(Cl)cc1Cl | -1.91% and -9.59% |
| CCCSP(=O)(OCC)SCCC | -12.4% |
| O=C1C2CC=CCC2C(=O)N1SC(Cl)(Cl)Cl (stereo not drawn) | -2.91% |
| CC[C@H](C)[C@H]1O[C@]2(C=C[C@@H]1C)C[C@@H]1C[C@@H](C/C=C(\C)[C@@H](O[C@H]3C[C@H](OC)[C@@H](O[C@H]4C[C@H](OC)[C@@H](O)[C@H](C)O4)[C@H](C)O3)[C@@H](C)/C=C/C=C3\CO[C@@H]4[C@H](O)C(C)=C[C@@H](C(=O)O1)[C@]34O)O2 | -21.4% |
| O=C1C[C@@H]2OCC=C3CN4CC[C@]56c7ccccc7N1[C@H]5[C@H]2[C@H]3C[C@H]46 | 7.39% |
| O=[N+]([O-])c1ccc(F)c([N+](=O)[O-])c1 | -4.46% |
| CCOP(=O)(OCC)O/C(=C/Cl)c1ccc(Cl)cc1Cl | 4.06% and 8.46% |
| CCOC(=O)c1ccccc1C(=O)OCC | 2.09% and -11.6% and -7.65% |
